Assay results taken from PubChem BioAssay.
Active and inactive are the calls of the source. Unless noted, how the calls were made is not given here.

What was measured:
[1] = tested on: XIP peptide (Xip251-270) binding; experiment: XIP fragment 251-270 binding compounds – biochemical, small-molecule microarray, fluorescence 635/667 nm, 0.1 µg/mL protein, primary screen (AID 1182); conditions: fluorescent protein binding, 635 nm, higher = more signal, called active from +8 up or from −8 down
XIP peptide (Xip251-270) = experiment: compounds binding XIP fragment 251-270 – biochemical, small-molecule microarray, fluorescence 635/667 nm, 0.5 µg/mL protein, primary screen (AID 1183); conditions: fluorescence 635 nm, higher = more signal
[2] = blood-stage malaria parasite viability loss – strain 3D7, DAPI fluorescence, 100 nL, primary screen (AID 1184);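 further: parasites grown inside human red blood cells in medium with human serum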; conditions: P. falciparum 3D7 growth, 3 d, higher = more signal
[3] = biological target: Homeobox protein Hox-A13 (Mus musculus) (UniProt Q62424); experiment: disruptors of Hoxa13 oligonucleotide interaction – biochemical, fluorescence polarization, labeled oligonucleotide, primary screen (AID 1185); conditions: Hoxa13:DNA binding, 15 min, higher = more signal, called active from +8 up or from −8 down
Homeobox protein Hox-A13 (Mus musculus), sequence (Q62424 whole entry, looked up): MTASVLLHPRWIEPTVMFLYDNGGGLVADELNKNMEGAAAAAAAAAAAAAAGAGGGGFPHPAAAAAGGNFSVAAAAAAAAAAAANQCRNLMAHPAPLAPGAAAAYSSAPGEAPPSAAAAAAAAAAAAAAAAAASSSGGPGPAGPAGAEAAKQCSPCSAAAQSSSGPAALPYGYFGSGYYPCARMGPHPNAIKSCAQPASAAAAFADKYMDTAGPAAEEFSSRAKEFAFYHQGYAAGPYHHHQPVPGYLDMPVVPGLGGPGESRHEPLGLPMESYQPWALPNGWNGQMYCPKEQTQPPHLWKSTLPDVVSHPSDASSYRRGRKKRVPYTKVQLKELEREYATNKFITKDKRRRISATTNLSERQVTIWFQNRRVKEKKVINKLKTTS

[4] = blockers of DNA damage checkpoint Chk1 activation – imaging, HeLa, hydroxyurea, phospho-Chk1 antibody, percent positive cells, primary screen (AID 1186); conditions: hydroxyurea-induced phospho-Chk1 immunofluorescence imaging, higher = more signal
[5] = blockers of DNA damage checkpoint Chk1 activation – imaging, HeLa, hydroxyurea, phospho-Chk1 nuclear intensity, primary screen (AID 1187); conditions: hydroxyurea-induced phospho-Chk1 immunofluorescence imaging, higher = more signal

| SMILES | composite z-score [1] | composite z-score (XIP peptide (Xip251-270)) | z-score [2] | z-score [3] | z-score [4] | z-score [5] |
| --- | --- | --- | --- | --- | --- | --- |
| COC(=O)C(CC#Cc1ccc2c(c1)[C@]1(C(=O)N2)[C@H](c2ccc(OCCO)cc2)N2[C@H](c3ccccc3)[C@H](c3ccccc3)OC(=O)[C@H]2[C@@H]1C(=O)N1CCN(c2ncccn2)CC1)C(=O)OC | 0.398 (inactive) | 0.775 | -2.2 | 0.338 (inactive) | -0.0604 (inactive) | -0.282 (inactive) |
| COCC(=C=CC[C@@H](O)c1cccc(OCCO)c1)CCO | 1.14 (inactive) | -0.347 | -0.315 | -1.85 (inactive) | -1.38 (inactive) | -0.0691 (inactive) |
| Cc1ccc(S[C@]2(C(=O)NCC(C)C)CC(=O)N(C3Cc4ccccc4C3)[C@@H]2c2ccc(CO)cc2I)cc1 | -0.238 (inactive) | -0.658 | -0.233 | -2.9 (inactive) | 0.495 (inactive) | 0.307 (inactive) |
| [N-]=[N+]=NCc1ccccc1C[C@]1(C(=O)N2CCOCC2)COC(c2ccc(OCCCO)cc2)=N1 | 0.15 (inactive) | 0.711 | -2.2 | -4.87 (inactive) | -0.677 (inactive) | -0.718 (inactive) |
| C=CCC(OC(C)=O)[C@@H]1[C@@H](N(Cc2ccc(-c3cccc(C(F)(F)F)c3)o2)C(=O)Cc2ccc(OC)cc2)c2cc(OCCCO)ccc2N1C(=O)Cc1ccc2ccccc2c1 (stereo not given in full) | 0.0389 (inactive) | 0.625 | -2.17 | -1.9 (inactive) | 0.162 (inactive) | 0.375 (inactive) |
| C=C[C@@H](OC)[C@H](OC(=O)Nc1ccc(OC)cc1)c1ccc(OC)c(O)c1 | 2.2 (inactive) | 0.462 | 1.46 | -2.54 (inactive) | 1.11 (inactive) | 1.39 (inactive) |
| CCCCC=C[C@@H](NC(=O)c1ccccc1)c1ccccc1 | 0.558 (inactive) | 0.496 | -1.47 | 2.61 (inactive) | 0.855 (inactive) | 0.274 (inactive) |
| CC(C)(C)OC(=O)CC[C@]1(C(=O)N2CCCCC2)COC(c2ccc(OCCCO)cc2)=N1 | 0.252 (inactive) | 0.643 | -1.4 | -4.56 (inactive) | -0.334 (inactive) | 0.131 (inactive) |
| Cc1cccc([C@H]2C[C@H]3C(I)=C[C@@H]2C(=O)[C@]32CO2)c1 | 0.162 (inactive) | -0.452 | 1.22 | -1.53 (inactive) | -0.33 (inactive) | -0.466 (inactive) |
| CCCCC(=C=CC[C@H](O)c1ccc(OCCO)cc1)C[C@H](O)COCc1ccccc1 | 0.9 (inactive) | 0.1 | -1.44 | -4.21 (inactive) | -0.122 (inactive) | -0.0784 (inactive) |
| O=C1N(CCS(=O)(=O)c2ccccc2)Cc2ccccc2[C@@H]2OC(c3ccc(OCCCO)cc3)=N[C@]12CCS(=O)(=O)c1ccccc1 | 1.25 (inactive) | 0.86 | -2.1 | 0.71 (inactive) | 0.367 (inactive) | 0.793 (inactive) |
| CC(C)(C)OC(=O)CC[C@]12N=C(c3ccc(OCCCO)cc3)O[C@H]1c1ccccc1N(Cc1ccccc1)C2=O | -0.326 (inactive) | 0.802 | -2.21 | -0.817 (inactive) | -0.022 (inactive) | 0.363 (inactive) |
| CCOC(=O)C1=C[C@@H](C(C)(C)C)N(S(=O)(=O)c2ccc(C)cc2)[C@H]1c1cccc(Cl)c1 | -0.248 (inactive) | 0.765 | -2.08 | 0.0204 (inactive) | 0.347 (inactive) | -0.136 (inactive) |
| COc1ccc(NC(=O)O[C@H]2[C@@H]3OC(=O)[C@H](Cc4cccc(Br)c4)C/C=C/C[C@@H](Cc4cccc(Br)c4)C(=O)O[C@H]3[C@@H](OC)O[C@@H]2CO)cc1 | 1.25 (inactive) | 0.369 | -1.6 | -1.86 (inactive) | 0.0003 (inactive) | 0.0972 (inactive) |
| C=CCC(OC(C)=O)[C@@H]1[C@@H](N(Cc2cccc3ccccc23)C(=O)c2cccc3ccccc23)c2cc(OCCCO)ccc2N1C(=O)c1ccc2ccccc2c1 (stereo not given in full) | 0.25 (inactive) | 0.012 | -2.41 | -1.18 (inactive) | -0.534 (inactive) | -0.158 (inactive) |
| C=C(/C(=C/C[C@@H](OC(C)=O)c1ccc(OCCO)cc1)c1cc(C(=O)OC)ccc1OC)C(C)C | 0.96 (inactive) | 0.819 | -3 | -4.3 (inactive) | 0.38 (inactive) | 0.578 (inactive) |
| COc1cc2c(cc1O)C(c1ccc(CN3CCCC3)cc1)N(C)CC2 (stereo not given) | -0.389 (inactive) | -0.819 | -1.58 | -2.85 (inactive) | 0.227 (inactive) | 0.129 (inactive) |
| COc1ccc(C(O)C2C=CC3C(=O)N(c4ccccc4)C(=O)C3N2Nc2ccccc2F)cc1 (stereo not given) | 1.11 (inactive) | 0.857 | 0.571 | -3.05 (inactive) | -0.296 (inactive) | -0.741 (inactive) |
| [N-]=[N+]=Nc1ccccc1C[C@@]1(C(=O)O)N=C(c2ccc(OCCCO)cc2)O[C@@H]1c1ccccc1N=[N+]=[N-] | 0.0588 (inactive) | 0.736 | -1.74 | -5.17 (inactive) | -0.267 (inactive) | -0.317 (inactive) |
| NC(=O)N1C(=O)C2C(C1=O)C1C=C(CCCO)C2C(C2CC2)N1Cc1cccc(OC(F)(F)F)c1 (stereo not given) | 0.198 (inactive) | -0.341 | 1.17 | -8.76 (active) | 0.791 (inactive) | 0.384 (inactive) |
